Screening data deposited in PubChem by several laboratories.
PriA SSB inh: blocks PriA binding to SSB C-terminal tail. inhibition, % at 33 µM. 430,000 tested, 0.6% active. AID 1272365. AlphaScreen SSBct-PriA binding, biotinylated peptide; in the data active = inhibition mostly above about 37%, no sharp cut-off; inactive = mostly below about 20%
DUSP3 inh: inhibitors of human VHR1 phosphatase (DUSP3). AID 1654. recombinant VHR phosphatase, pNPP absorbance. P51452. inhibition, % at 13.3 µM. 290,000 tested, 0.52% active; in the data active = inhibition above about 50%
CCHFV vOTU inh: CCHFV vOTU protease inhibition | AID 651958 | Pep-AMC fluorescence | 370,000 tested, 0.55% active | inhibition, % at 11.5 µM; in the data active = inhibition above about 30%
PrPC surface inh: inhibitors of human cell surface prion protein PrPC. P04156. AID 720596. 370,000 tested, 0.43% active. TR-FRET read-out. inhibition, % at 13.8 µM; in the data active = inhibition above about 24%
TcdB inh: inhibitors of Clostridioides difficile toxin B glycohydrolase; 350,000 tested, 0.24% active; P18177; TcdB glycohydrolase enzymatic assay, plate reader; inhibition, % at 9.99 µM; in the data active = inhibition above about 10%
Vc quorum ag-1: inducers of Vibrio cholerae quorum light production without autoinducers; V. cholerae BH1578 lux reporter, luminescence, 6 h; 350,000 tested, 0.16% active; AID 588436; activation, % at 18.7 µM; in the data active = activation mostly above about 9.7%, no sharp cut-off
Vc quorum ag-2: quorum light induction in BH1578 reporter strain | shares compounds with Vc quorum ag-1 | V. cholerae BH1578 lux reporter, luminescence, 6 h | activation, % at 50 µM | 620 tested, under 10 active | AID 602243; call rule not given here
HeLa 24h tox: HeLa cell viability loss at 24 h; 25 tested, under 10 active; CellTiter-Glo ATP luminescence; shares compounds with Vc quorum ag-1; activity change, negative = cytotoxicity, % at 35 µM; AID 624140;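 active = signal drop with fitted half-maximal concentration at or below twice the highest valid dose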
Large screens that a line does not name were inactive (follow-up assays come after a bar, where shown). Compounds with a hit are over-represented: about 1.5% of the library has one in this group of screens.

Cc1cc(C(=O)OCC(=O)Nc2cc(Cl)ccc2C)c(C)o1	none (no result: DUSP3 inh)
COCCN(C(=O)C1CCC1)c1nnc(-c2cccnc2)s1	none (no result: TcdB inh) | Vc quorum ag-2 inactive
Cc1ccc2nc(NCCc3ccccc3)c3nncn3c2c1	Vc quorum ag-1 111.2 | Vc quorum ag-2 inactive
Cc1cc(C(=O)NCCc2ncc(-c3cccs3)[nH]2)no1	none (no result: DUSP3 inh, CCHFV vOTU inh, PrPC surface inh, TcdB inh, Vc quorum ag-1)
O=c1cc(-c2ccccc2)nc(SCc2ccccc2)[nH]1	none (no result: TcdB inh)
O=C(c1cc2cc(Cl)ccc2oc1=O)N1CCCC1	none (no result: TcdB inh) | Vc quorum ag-2 inactive
CCC1(CC)NC(=O)N(CC(=O)OCC(=O)NC(=O)c2ccccc2OC)C1=O	none (no result: DUSP3 inh) | Vc quorum ag-2 inactive
COc1ccc(-c2ccc(N3CCN(C(=O)c4ccc(C)c(C)c4)CC3)nn2)cc1OC	none (no result: DUSP3 inh, CCHFV vOTU inh, PrPC surface inh, TcdB inh, Vc quorum ag-1)
CCOC(=O)c1[nH]nc(-c2c(O)cc(C)cc2O)c1-c1csc(C)n1	none (no result: TcdB inh)
Cc1ccc(NC(=O)C(C)N2C(=O)C3CC=C(Cl)CC3C2=O)cc1 (centres undefined)	none (no result: TcdB inh)
COC(=O)N1CCc2ccc(NC(=O)c3ccc(S(=O)(=O)N4CCCC4)cc3)cc2C1	none (no result: DUSP3 inh, CCHFV vOTU inh, PrPC surface inh, TcdB inh, Vc quorum ag-1)
CC1CCCN(C(=O)Cn2c(-c3nonc3N)nc3ccccc32)C1 (centres undefined)	none (no result: TcdB inh) | Vc quorum ag-2 inactive
Cc1ccc(C(=O)OCC(=O)NC2CCCC2)cc1	none (no result: Vc quorum ag-1) | Vc quorum ag-2 inactive | HeLa 24h tox inactive
Cc1nnc(NC(=O)c2cccc(S(=O)(=O)N3CCc4ccccc43)c2)s1	none (no result: TcdB inh) | Vc quorum ag-2 inactive
Cc1ccc(NC(=O)N2CCCC2C(=O)NCc2ccc3c(c2)OCO3)cc1 (centres undefined)	none
O=C(COC(=O)c1ccc(O)cc1)c1ccc2c(c1)OCCO2	none (no result: DUSP3 inh) | Vc quorum ag-2 inactive
COc1ccc(S(=O)(=O)Nc2ccc3c(c2)N(C(=O)c2ccco2)CC3)cc1Cl	none (no result: DUSP3 inh, CCHFV vOTU inh, PrPC surface inh, TcdB inh, Vc quorum ag-1)
COc1cc(SC)ccc1C(=O)OCC(=O)NCC(C)C	Vc quorum ag-1 67.0 | Vc quorum ag-2 inactive
Cc1cc(C(O)CCNC(=O)c2ccc(S(=O)(=O)N(C)C)cc2)c(C)o1 (centres undefined)	none (no result: DUSP3 inh, CCHFV vOTU inh, PrPC surface inh, TcdB inh, Vc quorum ag-1)
O=C(CNC(=O)c1cccc(S(=O)(=O)N2CCc3ccccc32)c1)Nc1ccc(F)c(F)c1F	none (no result: DUSP3 inh) | Vc quorum ag-2 inactive
CCCOc1ccc(C2C(C(=O)c3ccc(C)o3)=C(O)C(=O)N2CCN2CCOCC2)cc1OC (centres undefined)	Vc quorum ag-1 16.7 (no result: TcdB inh) | Vc quorum ag-2 inactive
COC(=O)C1C(=O)NC(SCC(=O)Nc2nccs2)=C(C#N)C1c1ccccc1C (centres undefined)	none (no result: DUSP3 inh, CCHFV vOTU inh, PrPC surface inh, TcdB inh, Vc quorum ag-1)
COc1ccc(C(=O)Nc2ccc(S(=O)(=O)N3CCCCC3)cc2)cc1OC	none (no result: TcdB inh)
O=C(c1cncc(Br)c1)N1CCN(c2nc(-c3ccsc3)cs2)CC1	none (no result: DUSP3 inh, CCHFV vOTU inh, PrPC surface inh, TcdB inh, Vc quorum ag-1)
O=C(COc1ccccc1)NC1CCCN(Cc2ccccc2)C1 (centres undefined)	none (no result: PriA SSB inh, DUSP3 inh, CCHFV vOTU inh, PrPC surface inh, TcdB inh, Vc quorum ag-1) | HeLa 24h tox inactive
O=C(NCc1ccc2c(c1)OCO2)C1CCCN1C(=O)Nc1cccc(Cl)c1 (centres undefined)	Vc quorum ag-1 5.6 (no result: TcdB inh) | Vc quorum ag-2 inactive
O=C(CCCn1nnc2ccccc2c1=O)Nc1ccc(Br)cc1F	none (no result: DUSP3 inh, CCHFV vOTU inh, PrPC surface inh, TcdB inh, Vc quorum ag-1)
O=C(O)c1cn[nH]c1-n1cnnn1	none (no result: TcdB inh) | Vc quorum ag-2 inactive
Clc1ncnc2scc(-c3ccccc3)c12	none (no result: TcdB inh) | Vc quorum ag-2 inactive
Cc1ccc(Oc2ccc(Cl)cc2NC(=O)c2cnccn2)cc1	Vc quorum ag-1 16.7 (no result: TcdB inh) | Vc quorum ag-2 inactive
Nc1ccc(O)c([N+](=O)[O-])c1	none (no result: DUSP3 inh)
CCN(CC)c1ccc(C(=C2C=CC(=[N+](CC)CC)C=C2)c2ccc(N(CC)CC)cc2)cc1	none (no result: DUSP3 inh)
CCOC(=O)c1cnn2ccc(NC(=O)c3cc(C)cs3)cc12	none (no result: DUSP3 inh, CCHFV vOTU inh, PrPC surface inh, TcdB inh, Vc quorum ag-1)
Cc1ccc(OCCC(=O)OCC(=O)Nc2ccc3c(c2)OCO3)cc1	none (no result: DUSP3 inh) | Vc quorum ag-2 inactive
CCCCNC(=O)c1ccccc1NC(=O)CCSc1ccccc1	none (no result: TcdB inh) | Vc quorum ag-2 inactive
COc1cc(C(=O)NCCNC(=O)c2cnccn2)cc(OC)c1OC	none
O=c1ncn(-c2cccc(Cl)c2)c2ccccc12	Vc quorum ag-1 active (no result: DUSP3 inh) | Vc quorum ag-2 inactive | HeLa 24h tox inactive
O=C(Nc1nnc(C2CC2)s1)c1cccc(S(=O)(=O)N2CCc3ccccc32)c1	none (no result: TcdB inh) | Vc quorum ag-2 inactive
O=C(CSCc1ccccc1)Nc1ccccc1Cc1nc(-c2ccncc2)no1	none (no result: DUSP3 inh, CCHFV vOTU inh, PrPC surface inh, TcdB inh, Vc quorum ag-1)
CCOC(=O)N1CCN(C(=O)N[C@H]2CC(=O)N(c3ccc(OC)cc3)C2)CC1	none (no result: DUSP3 inh, CCHFV vOTU inh, PrPC surface inh, TcdB inh, Vc quorum ag-1)
Cc1nn(CC(O)CN2c3ccccc3Sc3ccccc32)c(C)c1Br (centres undefined)	Vc quorum ag-1 25.0 (no result: TcdB inh) | Vc quorum ag-2 inactive
O=C(Oc1ccc(=O)n(-c2ccccc2)n1)c1cccc(Cl)c1	Vc quorum ag-1 25.0 (no result: TcdB inh) | Vc quorum ag-2 inactive
COCCNC(=O)c1cnn2c1NC(c1ccco1)CC2C(F)(F)F (centres undefined)	Vc quorum ag-1 16.7 (no result: TcdB inh) | Vc quorum ag-2 inactive
CSc1nc(N)nc(-c2cccs2)c1C#N	none (no result: TcdB inh)
O=C(O)CCC(=O)NCCn1c(-c2ccccc2)csc1=Nc1ccccc1	none
O=C(NCCC(c1ccccc1)c1ccccc1)C(=O)Nc1cccc([N+](=O)[O-])c1	none (no result: DUSP3 inh, CCHFV vOTU inh, PrPC surface inh, TcdB inh, Vc quorum ag-1)
CC(=O)Nc1ccc(C)c([N+](=O)[O-])c1	none
NCCOc1ccccc1OCCN	none
O=C(CSc1nc2c(cnn2-c2cccc(Cl)c2)c(=O)[nH]1)NCc1ccc2c(c1)OCO2	none (no result: DUSP3 inh, CCHFV vOTU inh, PrPC surface inh, TcdB inh, Vc quorum ag-1)
CC(=O)Nc1ccc(N2CCCC2)cc1	none (no result: TcdB inh) | Vc quorum ag-2 inactive
Cc1cc(C(=O)OCC(=O)Nc2ccccc2F)c(C)o1	Vc quorum ag-1 57.3 (no result: TcdB inh) | Vc quorum ag-2 inactive
CC(=O)c1ccc(NC(=O)COc2ccccc2C(=O)Nc2ccccc2)cc1	Vc quorum ag-1 140.3 | Vc quorum ag-2 inactive
COc1ccc(OCC(=O)NC2CCCN(Cc3ccc(Cl)cc3)C2)cc1 (centres undefined)	none (no result: Vc quorum ag-1) | Vc quorum ag-2 inactive
CCC(=O)c1ccc(N2CCCCCC2)c(F)c1	Vc quorum ag-1 43.5 (no result: TcdB inh) | Vc quorum ag-2 inactive
